# Source: PubChem
# An excerpt weighted towards active compounds, which were near 6.3% of everything screened.
# NADH coupling = inhibition of NAD/NADH coupling enzymes, library profiling | coupled PK/LDH NADH assays, four targets | IC50, µM (titrated, usually from 10 µM), inactives show at the highest dose inhibition | 65,000 tested, 0.02% active;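 active = single-dose screening hits from any of four coupled enzyme assays that gave an IC50 when retested across doses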;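 note: the DPM-DC format reads NADH fluorescence rather than 340 nm absorbance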
# PMK inhibit = inhibitors of Streptococcus pneumoniae phosphomevalonate kinase; purified PMK, PK/LDH-coupled NADH absorbance 340 nm; inhibition, % at 10 µM; 65,000 tested, 0.49% active;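 active = top-ranked compounds by inhibition in the single 10 µM screen, taking a fixed number of the strongest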;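 note: 0% = full reaction with DMSO carrier and 100% = background rate without enzyme reaction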
# A340 absorber = compound absorbs light at 340 nm; compound absorbance at 340 nm, fold over control; fold change at 10 µM; 65,000 tested, under 10 active; AID 708;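 active = at 10 µM dose, initial 340 nm absorbance at least 2 fold that of control wells; inactive = change under 2 fold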;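 note: initial absorbance extrapolated from kinetic A340 decline of NADH oxidation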
# DPM-DC inhibit = inhibitors of Streptococcus pneumoniae diphosphomevalonate decarboxylase; calls only at 10 µM; purified DPM-DC, PK/LDH coupled NADH fluorescence; 65,000 tested, 0.49% active;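 active = the 320 compounds with the highest percent inhibition in the single-dose primary screen, excluding strongly autofluorescent ones, cut at about 32% in these data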;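 note: kinetic rate of NADH fluorescence loss reporting ADP formed by the decarboxylase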
# Fluor 339 460 = intrinsic fluorescence of library compounds, ex339/em460 – biochemical, MLSMR library, data from DPM-DC assay, artefact control, profiling panel. AID 709. fluorescence fold increase at 10 µM. 65,000 tested, 5.5% active. compound autofluorescence, ex339/em460 nm, NADH buffer; stronger effect = higher value; 1 = no-compound wells, NADH background;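 active = at 10 µM, mean starting fluorescence two-fold or more over control wells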;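 note: signal is the first read of a kinetic run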
# Spn MK inh = S. pneumoniae mevalonate kinase inhibition; inhibition, % at 10 µM; purified MK, PK/LDH-coupled NADH absorbance 340 nm; 65,000 tested, 0.48% active;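 active = ranked among the strongest by inhibition in the single 10 µM screen, a fixed top-ranked set picked for dose follow-up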
# The depositor's hits bear a star; i = inactive; x = no result shown; + = active, no number.
SMILES,NADH coupling,PMK inhibit,A340 absorber,DPM-DC inhibit,Fluor 339 460,Spn MK inh
CCOC(=O)c1c(NC(=O)CSc2nnnn2C)sc(CC)c1C,3.0%,1.0,1.05,i,1.09,8.0
CCOC(=O)c1cnc2c(C)cccc2c1NCc1ccco1,8.0%,0.0,1.11,i,1.43,12.0
COCCNC(=O)c1c(N)n(/N=C/c2cccs2)c2nc3ccccc3nc12,2.0%,0.0,1.11,x,2.48*,0.0
CC(C)(C)NC(=O)c1ccc2nccnc2c1,7.0%,10.0,1.01,i,1.06,11.0
CCCCC(SCC(=O)Nc1ccccc1)C(=O)O (stereo not given),3.0%,10.0,1.06,i,1.09,0.0
CCOC(=O)c1sc(C)c2c1NC1(CCCCC1)NC2=O,13.0%,12.0,1.05,x,3.86*,14.0
CCCn1c(CCC(=O)O)ccc1-c1ccc(OC)cc1,8.0%,6.0,1.03,x,3.5*,10.0
COCC(=O)N(Cc1cc2ccc(C)cc2[nH]c1=O)c1ccc(OC)cc1,3.0%,4.0,1.02,i,1.25,5.0
COCCn1nnnc1CN(Cc1cccnc1)Cc1cc2cc(OC)ccc2[nH]c1=O,8.0%,13.0,0.99,+,2.21*,0.0
CCOc1ccc(-c2nnn(CC(=O)Nc3cccc(OC)c3)n2)cc1OCC,6.0%,13.0,0.97,i,1.07,5.0
COC(=O)c1[nH]c2ccccc2c1NC(=O)CNC1CCCCC1,10.0%,12.0,1.02,i,1.42,8.0
Cc1c(C(=O)O)cnc2cc(-c3ccc(Cl)cc3)nn12,7.0%,4.0,1.05,x,2.06*,9.0
CC(=O)N1C2CCCCC2S[C@H]2CCCCC21 (stereo not given in full),2.0%,0.0,0.98,i,1.04,5.0
Cc1ccc(S(=O)(=O)C(C#N)c2nc3ccccc3nc2N2CCC(C)CC2)cc1 (stereo not given),9.0%,12.0,1.04,i,1.64,6.0
CCCN(CCC)CCCNC(=O)c1cn(CCOC)c(=O)c2c1c1ccccc1n2C,15.0%,14.0,1.06,i,3.47*,8.0
CCCCc1nc(NCCN2CCOCC2)c(C#N)c2c1COC(C)(C)C2,3.0%,2.0,1.01,i,1.17,11.0
CCOc1cccc2cc(-c3csc(NC(=O)CCC(=O)N4CCN(C)CC4)n3)c(=O)oc12,4.0%,2.0,1.1,i,1.94,0.0
O=C(COc1ccccc1)Nc1nnc(-c2ccccc2)o1,6.0%,3.0,1.03,i,1.07,9.0
CCc1cc2c(=O)c(-c3nc4ccccc4[nH]3)coc2cc1OC(=O)N1CCOCC1,5.0%,6.0,1.03,+,1.34,0.0
Cc1sc2nc(NCCO)[nH]c(=O)c2c1C,4.0%,0.0,1.06,i,1.07,6.0
N#CCCn1c2ccccc2c2nc3ccccc3nc21,13.0%,11.0,1.13,i,1.6,9.0
Cc1ccc(C(C)NC(=O)c2ccco2)cc1C (stereo not given),2.0%,0.0,1.04,i,1.05,4.0
CCOC(=O)c1nc2sc(C)c(C)c2c(=O)[nH]1,12.0%,14.0,1.11,x,3.68*,10.0
Cc1c(C(=O)N2CCCc3ccccc32)oc2ccc(S(=O)(=O)N3CCOCC3)cc12,5.0%,14.0,0.98,i,1.06,0.0
COc1ccc(NC(=O)N(C2CCCCC2)C(C)c2ccco2)c(OC)c1 (stereo not given),10.0%,26.0*,0.99,i,1.03,3.0
SMILES,NADH coupling,PMK inhibit,A340 absorber,DPM-DC inhibit,Fluor 339 460,Spn MK inh
CCCn1c(Nc2nc3ccccc3n2C)nc2ccccc21,4.0%,4.0,1.16,i,2.13*,5.0
COc1ccc(OCC(=O)N2CCN(c3nnc(-c4ccccc4)c4ccccc34)CC2)cc1,9.0%,26.0*,1.06,i,1.13,1.0
Cc1[nH]nc2c1C(c1cccc(O)c1)C1=C(CC(C)(C)CC1=O)N2 (stereo not given),5.0%,9.0,1.09,x,4.99*,1.0
CC1CCN(CCCNC(=O)Cc2c(C(=O)O)n(C)c3ccccc23)CC1,3.0%,8.0,0.99,i,1.05,2.0
CCn1cc(C(=O)NCc2ccc3c(c2)OCO3)c(=O)c2cc(F)c(N3CCN(C)CC3)cc21,11.0%,2.0,1.05,i,2.2*,7.0
CCCc1nc2oc3c(NCC4CCCO4)ncnc3c2c2c1COC(C)(C)C2 (stereo not given),11.0%,3.0,1.02,i,3.17*,7.0
N#Cc1c(N)n(C2CCCCC2)c2nc3ccccc3nc12,8.0%,2.0,1.02,x,3.91*,13.0
Cc1cccn2c(=O)c3cc(C(=O)N4CCCc5ccccc54)n(C)c3nc12,2.0%,12.0,1.02,i,1.33,2.0
CCOC(=O)c1c(NC(=O)C(F)(OC)C(F)(F)F)sc(C(=O)N2CCCCC2)c1C (stereo not given),0.0%,0.0,1.08,i,1.03,0.0
N#Cc1cnn(-c2ccccc2)c1N,6.0%,2.0,0.95,i,1.06,17.0
CC1CN(c2oc(-c3cccs3)nc2C#N)CC(C)O1 (stereo not given),7.0%,14.0,1.07,x,2.38*,0.0
Nc1c(S(=O)(=O)c2cccc(Cl)c2)c2nc3ccccc3nc2n1CCN1CCOCC1,8.0%,10.0,1.09,x,3.88*,5.0
Cn1c(C(=O)NCC2CCCO2)cc2c(=O)n3ccccc3nc21 (stereo not given),9.0%,9.0,1.1,x,5*,9.0
CN(C)S(=O)(=O)Nc1ccccc1C(N)=O,3.0%,2.0,0.99,x,2.92*,2.0
Cc1cccc(C(=O)Nc2ccccc2C(=O)OCc2c(C)noc2C)c1,21.0%,20.0,1.03,i,1.27,42.0*
CCn1c2ccccc2c2cc(NC(=O)N3CCOCC3)ccc21,10.0%,8.0,1.07,i,2.08*,9.0
CCOC(=O)c1cc2c(=O)n(C)c3ccccc3c2s1,21.0%,14.0,1.01,+,2.77*,6.0
CC(C)c1ccc(-c2nc3c([nH]2)c(=O)n(C)c(=O)n3C)cc1,14.0%,0.0,1.03,+,2.51*,7.0
COc1ccc(C(=O)N2CCN(C(=O)CC(C)C)CC2)cc1OC,4.0%,6.0,1.04,i,1.12,5.0
COc1cc(C2Nc3ccccc3C(=O)N2c2ccccc2OC)ccc1O (stereo not given),7.0%,12.0,1.01,x,5.1*,2.0
COc1ccc(CN2C(=O)c3cccnc3C2Nc2cc(Cl)c(OC)cc2OC)cc1 (stereo not given),24.0%,15.0,1.06,i,1.08,57.0*
CC(=O)Oc1ccccc1-c1nc(C)nc(N(C)C(C)=O)n1,3.0%,0.0,1.06,i,1.14,1.0
CC1(C)Cc2nc3sc4c(=O)[nH]cnc4c3cc2CS1,18.0%,8.0,1.06,+,2.79*,9.0
